Consider 47 compounds from PubChem BioAssay.

The target of experiment [1] is Tumor necrosis factor receptor superfamily member 10B (Homo sapiens) (UniProt O14763). The experiment can be described thus: caspase-8 TRAIL sensitization, hit retest, confirmation, cell-based, NB7+caspase-8, with/without TRAIL, luminescence panel (AID 651596). The following applies: NB7 neuroblastoma + caspase-8, TRAIL sensitization, luminescence viability, with TRAIL, mean of runs, at 10 µM, stronger effect = higher value.
Tumor necrosis factor receptor superfamily member 10B (Homo sapiens), sequence (O14763 whole entry, looked up): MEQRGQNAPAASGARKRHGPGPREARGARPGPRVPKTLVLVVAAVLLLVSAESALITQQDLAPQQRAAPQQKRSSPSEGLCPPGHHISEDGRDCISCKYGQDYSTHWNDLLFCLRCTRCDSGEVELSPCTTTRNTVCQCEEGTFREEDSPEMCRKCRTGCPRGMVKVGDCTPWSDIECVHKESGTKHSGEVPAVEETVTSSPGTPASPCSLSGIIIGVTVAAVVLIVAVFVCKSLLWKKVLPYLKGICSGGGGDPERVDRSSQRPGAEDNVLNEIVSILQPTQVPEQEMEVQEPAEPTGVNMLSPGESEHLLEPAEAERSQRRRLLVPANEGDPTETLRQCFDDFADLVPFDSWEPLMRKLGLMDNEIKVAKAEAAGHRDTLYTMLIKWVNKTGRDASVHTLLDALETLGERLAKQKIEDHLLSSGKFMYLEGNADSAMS

Experiment in experiment [2]: as above
The following applies: NB7 neuroblastoma + caspase-8, without TRAIL, luminescence viability, without TRAIL, mean of runs, at 10 µM.

As to `O=C(Nc1ccc2ccccc2c1)c1ccc(Cl)cc1Cl`, the activity is 63.9% in experiment [1] and 60.5% in experiment [2].

For the compound `COc1ccc(C)cc1NC(=O)CN(Cc1nnc(-c2ccc(Cl)cc2)o1)C1CCCC1`, the activity in experiment [1] amounted to 76.7%; in experiment [2] it was 92%.

Regarding `C=CCNC(=O)c1cc(-c2ccc3c(c2)OCO3)on1`, the activity stood at 63.3% in experiment [1] and 61.1% in experiment [2].

On to `COc1ccc(C(=O)Nc2ccccc2C(=O)N/N=C/c2cccc3ccccc23)cc1`, for which the values for the activity in experiment [1] and in experiment [2] were 98.8% and 95.8%, respectively.

For the compound `Cc1ccccc1NC(=O)Cc1nc(COC(=O)c2ccc(S(C)(=O)=O)c([N+](=O)[O-])c2)cs1`, the activity in experiment [1] was 80.5%; in experiment [2], 93.9%.

With `Cc1ccc(N2Cc3ccccc3C2=O)cc1`, the activity was found to be 64.7% in experiment [1] and 59.3% in experiment [2].

In the case of `Cc1c(Cl)cccc1Nc1nc(N)nc(CSc2ncccn2)n1`, the activity in experiment [1] is 91.8%; in experiment [2], 92.3%.

As for `CC(C)CC(N)c1csc(NC(=O)c2cc(C(C)(C)C)nn2Cc2ccccc2)n1` (centres undefined), the activity is 70% in experiment [1] and 92.4% in experiment [2].

Take `COc1ccc(C(C(=O)NC2CCCC2)N(C(=O)c2snc(-c3ccc(F)cc3)c2N)c2ccc(F)cc2)cc1` (centres undefined): the activity in experiment [1] came to 50.3%; in experiment [2] it was 43.5%.

Turning to `Oc1ccccc1-c1n[nH]c(-c2ccccc2O)n1`, the activity stood at 47.8% in experiment [1] and 48.6% in experiment [2].

Consider `CC1(C)CC(=O)c2sc(NC(=O)c3cccs3)nc2C1`, for which the activity in experiment [1] was found to be 91.9%; in experiment [2] it was 94.2%.

For `Cc1ccc(-c2cn3cc([N+](=O)[O-])ccc3n2)cc1`, the results for the activity in experiment [1] and in experiment [2] were 50.9% and 41.5%, respectively.

As to `COC(=O)c1c(NC(=O)COc2ccc(Cl)cc2Cl)sc2c1CC(C)(C)NC2(C)C`, the activity amounted to 98.7% in experiment [1] and 99.3% in experiment [2].

On to `Cc1ccc(C)c(C(=O)O/N=C(\N)c2ccc(Br)cc2)c1`, for which the activity in experiment [1] was 80.1%; in experiment [2] it was 78.7%.

For `CCCCNC(=O)c1ccc(Cn2c(=S)[nH]c3c([nH]c4ccc(OC)cc43)c2=O)cc1`, the figures for the activity in experiment [1] and in experiment [2] were 76.7% and 63.2%, respectively.

`COc1ccc2nc(NC(=O)c3ccc([N+](=O)[O-])o3)sc2c1`: the values for the activity in experiment [1] and in experiment [2] were 37.6% and 77.8%, respectively.

With `Nc1c(C(=O)N2CCOCC2)sc2nc3c(cc12)CCCC3`, the activity in experiment [1] amounted to 67.5%; in experiment [2], 63.5%.

For `COc1ccccc1-c1cc(C(=O)NC2CCN(C)CC2)c2ccc(Cl)c(C)c2n1`, the activity in experiment [1] was found to be 89.2%; in experiment [2] it was 86%.

On to `O=C(Nc1nc2ccccc2s1)c1ccc(OCC2CCCO2)cc1` (centres undefined), for which the activity in experiment [1] turned out to be 73.5%; in experiment [2] it was 67%.

For the compound `CC(C)C(=O)N1CCN(c2ccc(NC(=O)c3ccc([N+](=O)[O-])o3)cc2Cl)CC1`, the activity in experiment [1] amounted to 75.4%; in experiment [2], 97.5%.

As for `COc1ccc(-c2ccc3c(c2)S(=O)(=O)c2cccc(C(=O)NCCOc4ccccc4Cl)c2C3=O)cc1OC`, the activity in experiment [1] amounted to 91.2%; in experiment [2] it was 77.8%.

For `COc1cc(OC)cc(C(=O)Nc2ccc3c(c2)OCCO3)c1`, the activity was 47.1% in experiment [1] and 43.8% in experiment [2].

Regarding `CCOC(=O)c1cnc(-n2nc(C)cc2C)nc1N(C)C`, the activity in experiment [1] came to 55.4%; in experiment [2] it was 52.1%.

As for `O=C(c1ccccc1)n1c(=S)nc2ccccn21`, the activity in experiment [1] was 86.2%; in experiment [2] it was 85.5%.

Take `CC(C)(C)c1ccc(O)c(/C=N\O)c1`: the activity in experiment [1] is 60.4%; in experiment [2] it was 72.9%.

Consider `Nc1nc(Nc2ccccc2)nc2ccccc12`, for which the activity in experiment [1] worked out at 69.2%; in experiment [2] it was 61.3%.

For the compound `CCOc1ccccc1NC(=O)c1nc(S(=O)(=O)Cc2cccc(C)c2)ncc1Cl`, the activity was 84.6% in experiment [1] and 97.2% in experiment [2].

For `O=C(N/N=C/C(Cl)=C/c1ccccc1)c1ccccn1`, the results for the activity in experiment [1] and in experiment [2] were 61.2% and 42.8%, respectively.

For the compound `C#Cc1ccccc1OCCCN1CCC(C(O)(c2ccccc2)c2ccccc2)CC1`, the activity worked out at 97.2% in experiment [1] and 94.2% in experiment [2].

In the case of `Clc1ccc(CN2CCc3c([nH]c4ccccc34)C2)cc1Cl`, the activity in experiment [1] was -9.62%; in experiment [2], -14.6%.

For `Cc1cccc(NC(=O)CCc2ccc(N3C(N)=NC(N)=NC3(C)C)cc2)c1`, the activity turned out to be 81.3% in experiment [1] and 80.4% in experiment [2].

In the case of `Cc1cc(NC2CCCC2)n2ncc(-c3ccccc3)c2n1`, the activity in experiment [1] and in experiment [2] was 69.1% each time.

`O=C(c1ccc(CSc2nc3ccncc3[nH]2)cc1)N1CCCCCC1`: the activity in experiment [1] stood at 85.7%; in experiment [2], 82.1%.

For the compound `CSc1ccc(C2NC(=O)c3ccccc3N2)cc1` (centres undefined), the activity in experiment [1] turned out to be 31.3%; in experiment [2] it was 45.8%.

Regarding `C/C(=N\NC(=O)COc1ccc(C(C)(C)C)cc1)c1ccc(-n2ccnc2)cc1`, the activity is 63.5% in experiment [1] and 49.1% in experiment [2].

As for `COc1ccc(-c2ccc3sc4ccccc4c(=O)c3c2)cn1`, the figures for the activity in experiment [1] and in experiment [2] were 63.2% and 61.5%, respectively.

On to `CCOc1ccc(-n2c(SCC(N)=O)nc3c([nH]c4ccccc43)c2=O)cc1`, for which the activity is 59.4% in experiment [1] and 56.5% in experiment [2].

As for `CC(C)c1ccc(C(=O)Nc2cccnc2)cc1`, the activity stood at 57.1% in experiment [1] and 56.2% in experiment [2].

Turning to `COC(=O)c1ccc2nc(-c3cccc(N)c3)cn2c1`, the activity worked out at 74.5% in experiment [1] and 67.8% in experiment [2].

`C#Cc1ccc(NC(=O)C2(C)CCN2C(=O)c2ccccc2CCc2ccccc2)cc1` (centres undefined): the activity was found to be 91.2% in experiment [1] and 95.9% in experiment [2].

As for `Cc1ccc2oc(-c3ccccc3)c(C(=O)O)c(=O)c2c1`, the activity was 29.9% in experiment [1] and 39.2% in experiment [2].

On to `O=c1[nH]c2ccccc2nc1/C=C/c1ccc(Cl)cc1`, for which the values for the activity in experiment [1] and in experiment [2] were 64.9% and 74.2%, respectively.

`CC(OC(=O)c1cc(O)c2ccccc2c1O)C(=O)Nc1ccc(C(N)=O)cc1` (centres undefined): the activity in experiment [1] was determined as 49.5%; in experiment [2], 49.2%.

With `Brc1ccc(-c2ccc(/C=N/Nc3nc4ccccc4[nH]3)o2)cc1`, the activity in experiment [1] was 51.5%; in experiment [2], 42.5%.

Consider `CN1C(=O)c2ccccc2C(C(=O)NCCCN2CCCC2)C1c1c[nH]c2ccccc12` (centres undefined), for which the activity worked out at 45.5% in experiment [1] and 55.5% in experiment [2].

Consider `CCCCCN=Cc1c(C)[nH]n(-c2nc3ccccc3s2)c1=O`, for which the activity in experiment [1] turned out to be 95.5%; in experiment [2], 95.9%.

`Cc1ccc(-c2cc(-c3ccccc3)no2)c(O)c1`: the activity stood at 71.8% in experiment [1] and 60.2% in experiment [2].
